# Results filed as inconclusive are left out. Calls of active or inactive are those of the source. Calls come from the whole dose curve; as a rule, active = well fitted inhibition curve with a large enough effect; inconclusive = small, poorly fitted or top-dose-only effect; inactive = no such curve, though single readings can be large or run the other way.
# Test: qHTS to identify inhibitors of the type 1 interferon - major histocompatibility complex class I in skeletal muscle: primary screen against the NCATS Mechanism Interrogation Plate v5.0 (MIPE) Libary (AID 1347411); note: nearly all actives have a fitted effect of over 65% in size;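 for activity change, negative = inhibition: plate controls were vehicle for no effect and reference inhibitor for full effect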
# Conditions: iHSKM cells + IFN-b, HiBiT-tagged MHC-I luminescence, 24 h; series mostly up to 45.8 µM; activity change, negative = inhibition: at the top concentration
# In short: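 Luminescence from CRISPR HiBit-tagged endogenous HLA-B in human myoblasts reported MHC class I level after 24 h of IFN-beta (4 ng/ml) plus compound. Compounds ran as 11-point 1:3 series, top 46 uM final.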
# Potency is the fitted concentration of half-maximal effect.
SMILES,"activity change, negative = inhibition",Potency
CC1(N2CCC(n3c([C@@H]4CCCNC4)nc4ccccc43)CC2)CCCCCCC1,-69% (inactive),–
O=C(NCC1CCOCC1)c1cnc(Nc2ccc(Cl)cc2Cl)nc1C(F)(F)F,-7.65% (inactive),–
COc1ccc(N(C(=O)Oc2c(C)cccc2C)c2ccnc(Nc3ccc(N4CCN(C)CC4)cc3)n2)c(OC)c1,-18.9% (inactive),–
O=S(=O)(F)Cc1ccccc1,-4.65% (inactive),–
CN[C@@H]1Cc2cccc3[nH]c(=O)n(c23)C1,3.71% (inactive),–
CCNC(=O)C[C@@H]1N=C(c2ccc(Cl)cc2)c2cc(OC)ccc2-n2c(C)nnc21,-20.1% (inactive),–
O=c1[nH]c2ccc(Cl)cc2c(N[C@@H]2CN3CCC2CC3)c1-c1nc2ccccc2[nH]1,–,4.66 µM (active)
c1ccc2c(CN3CCNCC3)cccc2c1,14.5% (inactive),–
O=C(N[C@@H](COc1ccc2[nH]c(=O)[nH]c2c1)c1ccccc1)c1cccn(Cc2ccc(F)c(F)c2)c1=O,-18.3% (inactive),–
CC(C)(O)C(=O)Nc1ccc([N+](=O)[O-])c(C(F)(F)F)c1,-16.7% (inactive),–
CN(C)[C@@H]1C(=O)C(C(N)=O)=C(O)[C@@]2(O)C(=O)C3=C(O)c4c(O)cccc4[C@@](C)(O)[C@H]3[C@H](O)[C@@H]12,7.55% (inactive),–
CCCC[N+]1(C)[C@H]2CC(OC(=O)[C@H](CO)c3ccccc3)C[C@H]1[C@H]1O[C@H]12 (some centres not stated),0.736% (inactive),–
C[C@]12CC[C@@H]3[C@@H](CCC4=CC(=O)CC[C@@H]43)[C@@H]1CC[C@@H]2OC(=O)CCc1ccccc1,0.252% (inactive),–
Cc1ccccc1-n1c(Cn2cnc3c(N)ncnc32)nc2cccc(C)c2c1=O,-7.46% (inactive),–
O=c1cccc2n1CC1CNC[C@H]2C1,-0.833% (inactive),–
CCOC(=O)Nc1ccc(NCc2ccc(F)cc2)cc1N,-28% (inactive),–
CCNC(=O)CC1N=C(c2ccc(Cl)cc2)c2cc(OC)ccc2-n2c(C)nnc21 (configuration not stated),-16.7% (inactive),–
